This note sets out measurements from PubChem BioAssay.

Experiment [1] in a line: probe aLefty2 binding to arrayed compounds – biochemical, biotinylated probe, 635/667 nm fluorescence, primary screen (AID 1094).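 Further: score merges spot fluorescence near 667 nm with spot signal-to-noise ratio.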 The following applies: small-molecule microarray, higher = more signal.
Experiment [2] deals with Noggin (protein binding on small-molecule microarray). The experiment can be described thus: small molecules binding Noggin protein – biochemical, 635/667 nm fluorescence, primary screen (AID 1095).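 Further: score merges 667 nm feature fluorescence with signal to noise over triplicate slides.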 Particulars: 635 nm fluorescence, higher = more signal.
Experiment [3] addresses Neurogenic locus notch homolog protein 3 (Homo sapiens) (UniProt Q9UM47). The experiment is described as follows: small molecules binding NOTCH3 protein – biochemical, 635/667 nm fluorescence, primary screen (AID 1096). Particulars: small-molecule microarray, 635 nm fluorescence, higher = more signal.
Experiment [4] is described as follows: probe aEGFR binding to arrayed compounds – biochemical, biotinylated probe, 635/667 nm fluorescence, primary screen (AID 1097).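 Further: probe is a biotinylated anti-EGFR antibody binding compounds printed on slides; score combines fluorescence near 667 nm and signal to noise of each spot.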 The following applies: small-molecule microarray, higher = more signal.
Experiment [5] concerns Plasmodium falciparum Sir2 (PF13_0152, Sir2A). The experiment is described as follows: Plasmodium falciparum Sir2A binding compounds – biochemical, small-molecule microarray, 635 nm fluorescence, primary screen (AID 1098).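 Further: score merges spot fluorescence intensity with its signal-to-noise ratio.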 Particulars: fluorescence 635 nm, higher = more signal.
Experiment [6] in a line: probe aDKK1 binding to arrayed compounds – biochemical, biotinylated probe, 635/667 nm fluorescence, primary screen (AID 1099).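 Further: score merges 667nm spot fluorescence with signal to noise across triplicate slides.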 Particulars: small-molecule microarray, higher = more signal.
Experiment [7] in a line: probe aCHRDL2 binding to arrayed compounds – biochemical, biotinylated probe, 635/667 nm fluorescence, primary screen (AID 1100). The following applies: small-molecule microarray, higher = more signal.
The nature of experiment [8]: change in splice reporter luminescence, either direction, cell-based, HEK293, spliceosome inhibition project, primary screen (AID 1101).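 Further: HEK293 cells carrying a splicing-competent luciferase reporter gene; test concentration not given here.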 The following applies: HEK293 splicing luciferase reporter, 24 h, higher = more signal, called active from +8 up or from −8 down.
In experiment [9] the target is Fibroblast growth factor 10 (Homo sapiens) (UniProt O15520). The experiment can be described thus: compounds binding fibroblast growth factor 10 – biochemical, small-molecule microarray, 635 nm fluorescence, primary screen (AID 1102). The following applies: FGF10 binding, fluorescence 635 nm, higher = more signal.
Chain of Fibroblast growth factor 10 (Homo sapiens) (O15520 whole entry, looked up): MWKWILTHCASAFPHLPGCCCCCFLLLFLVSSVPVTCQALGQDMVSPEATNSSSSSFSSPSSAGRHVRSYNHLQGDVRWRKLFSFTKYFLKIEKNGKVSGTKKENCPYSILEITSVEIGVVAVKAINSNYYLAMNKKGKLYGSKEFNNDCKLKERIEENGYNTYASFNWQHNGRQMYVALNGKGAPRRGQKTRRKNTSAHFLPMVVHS
The subject of experiment [10] is glycogen synthase kinase-3 (GSK3A per assay name; protocol says GSK3B). The experiment is described as follows: compounds binding glycogen synthase kinase-3 – biochemical, small-molecule microarray, 635 nm fluorescence, GSK3A, primary screen (AID 1103). Further: the record names both GSK3A and GSK3B. Particulars: fluorescence 635 nm, higher = more signal.
Experiment [11] has as its target Epidermal growth factor receptor (Homo sapiens) (UniProt P00533). The experiment can be described thus: compounds binding epidermal growth factor receptor – biochemical, small-molecule microarray, 635 nm fluorescence, primary screen (AID 1104).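 Further: score merges 667 nm emission intensity with spot signal to noise over triplicate slides.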 The following applies: EGFR binding, higher = more signal.
For experiment [12], the target named is Follistatin-related protein 3 (Homo sapiens) (UniProt O95633). The experiment is described as follows: compounds binding follistatin-related protein 3 – biochemical, small-molecule microarray, 635 nm fluorescence, primary screen (AID 1105).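 Further: score merges emission near 667 nm and signal to noise per printed spot across three slides.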 Particulars: FSTL3 binding, higher = more signal.
Chain of Follistatin-related protein 3 (Homo sapiens) (O95633 whole entry, looked up): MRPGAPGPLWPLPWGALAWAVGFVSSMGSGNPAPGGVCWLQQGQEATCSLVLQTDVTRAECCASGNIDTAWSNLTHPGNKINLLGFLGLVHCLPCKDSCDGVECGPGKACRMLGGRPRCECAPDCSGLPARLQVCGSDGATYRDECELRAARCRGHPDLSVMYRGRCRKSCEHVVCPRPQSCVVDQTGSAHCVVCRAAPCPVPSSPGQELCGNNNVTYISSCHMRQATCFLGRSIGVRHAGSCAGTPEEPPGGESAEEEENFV
In experiment [13] the target is Dickkopf-related protein 1 (Homo sapiens) (UniProt O94907). The experiment can be described thus: small molecules binding DKK1 protein – biochemical, small-molecule microarray, 635 nm fluorescence scan, primary screen (AID 1106).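 Further: score merges emission near 667 nm with signal to noise over three replicate slides.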 The following applies: higher = more signal.
Chain of Dickkopf-related protein 1 (Homo sapiens) (O94907 whole entry, looked up): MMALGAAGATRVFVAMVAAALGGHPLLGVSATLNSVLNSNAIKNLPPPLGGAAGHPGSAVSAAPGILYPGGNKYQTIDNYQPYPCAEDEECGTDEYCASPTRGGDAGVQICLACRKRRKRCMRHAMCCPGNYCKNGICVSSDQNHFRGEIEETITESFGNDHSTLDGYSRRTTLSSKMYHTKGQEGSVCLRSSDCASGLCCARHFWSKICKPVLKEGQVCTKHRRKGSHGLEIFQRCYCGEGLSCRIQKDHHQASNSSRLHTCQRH
In experiment [14] the test system is Inhibin beta A chain (activin A). The experiment is described as follows: small molecules binding activin A – biochemical, small-molecule microarray, 635 nm fluorescence scan, primary screen (AID 1107).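 Further: mouse activin A protein probed at 4.33 µg/mL on printed slides; score merges bound-protein fluorescence near 667 nm with spot signal-to-noise.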 The following applies: INHBA, higher = more signal.
Experiment [15] concerns Human papillomavirus type 1a protein E7 (residues 44-93). The experiment is described as follows: small molecules binding HPV E7 44-93 – biochemical, small-molecule microarray, residues 44-93, 635 nm fluorescence, primary screen (AID 1108).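 Further: E7 fragment applied at 1 µg/mL in TBST for 1 h at 4 C; score combines spot fluorescence with its signal to noise ratio.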 The following applies: fluorescence 635 nm, higher = more signal.
A short description of experiment [16]: hepatitis C replication reporter changes, two-sided – Huh7 cells, luciferase reporter, HCV replication inhibitor project, primary screen (AID 1109).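 Further: huh7 hepatoma cells harbouring a luciferase neomycin HCV replicon reporter; luciferase luminescence as measure of HCV replicon replication; test concentration not given here.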 The following applies: Huh7 HCV replicon luciferase reporter, 48 h; higher = more signal. In general terms: A reporter such as luciferase makes a cellular process visible.
Experiment [17] concerns the target Left-right determination factor 2 (Homo sapiens) (UniProt O00292). The experiment is described as follows: small molecules binding LEFTY2 protein – biochemical, small-molecule microarray, 635 nm fluorescence scan, primary screen (AID 1110). The following applies: higher = more signal.
The target in experiment [18] is Calmodulin-1 (Homo sapiens) (UniProt P0DP23). The experiment can be described thus: small molecules binding calmodulin-1 with EGTA – biochemical, small-molecule microarray, Cy5-labelled CALM1, profiling panel (AID 1111).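 Further: labelled calmodulin applied in Tris saline Tween buffer holding calcium plus EGTA and DTT.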 Particulars: Cy5-CALM1 binding fluorescence, higher = more signal.
Experiment [19] has the same target. The experiment is described as follows: small molecules binding Ca-loaded calmodulin-1 – biochemical, small-molecule microarray, Cy5-labelled CALM1, plus calcium, artefact control for SMM control-protein annotation, profiling panel (AID 1112).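 Further: score merges spot fluorescence with signal to noise from triplicate slides.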 The following applies: Cy5-CALM1 binding fluorescence, higher = more signal.
Experiment [20] is described as follows: probe aWnt5a binding to arrayed compounds – biochemical, biotinylated probe, 635/667 nm fluorescence, primary screen (AID 1113).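 Further: score merges 667 nm fluorescence intensity with signal-to-noise per printed feature.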 Particulars: small-molecule microarray, higher = more signal.

The structures appear in SMILES notation. Active and inactive are the calls of the source.

Chain of Left-right determination factor 2 (Homo sapiens) (O00292 whole entry, looked up): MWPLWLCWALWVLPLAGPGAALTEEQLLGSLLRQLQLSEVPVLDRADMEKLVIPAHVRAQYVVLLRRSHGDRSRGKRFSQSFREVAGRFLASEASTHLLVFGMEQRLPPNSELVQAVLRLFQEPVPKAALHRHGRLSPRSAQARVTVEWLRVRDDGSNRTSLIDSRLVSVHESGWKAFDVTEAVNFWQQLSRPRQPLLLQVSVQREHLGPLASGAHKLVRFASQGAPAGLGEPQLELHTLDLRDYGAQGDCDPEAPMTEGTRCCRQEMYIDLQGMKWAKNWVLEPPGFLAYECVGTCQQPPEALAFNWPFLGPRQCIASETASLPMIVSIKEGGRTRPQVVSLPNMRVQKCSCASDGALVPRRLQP
Chain of Neurogenic locus notch homolog protein 3 (Homo sapiens) (Q9UM47 whole entry, looked up): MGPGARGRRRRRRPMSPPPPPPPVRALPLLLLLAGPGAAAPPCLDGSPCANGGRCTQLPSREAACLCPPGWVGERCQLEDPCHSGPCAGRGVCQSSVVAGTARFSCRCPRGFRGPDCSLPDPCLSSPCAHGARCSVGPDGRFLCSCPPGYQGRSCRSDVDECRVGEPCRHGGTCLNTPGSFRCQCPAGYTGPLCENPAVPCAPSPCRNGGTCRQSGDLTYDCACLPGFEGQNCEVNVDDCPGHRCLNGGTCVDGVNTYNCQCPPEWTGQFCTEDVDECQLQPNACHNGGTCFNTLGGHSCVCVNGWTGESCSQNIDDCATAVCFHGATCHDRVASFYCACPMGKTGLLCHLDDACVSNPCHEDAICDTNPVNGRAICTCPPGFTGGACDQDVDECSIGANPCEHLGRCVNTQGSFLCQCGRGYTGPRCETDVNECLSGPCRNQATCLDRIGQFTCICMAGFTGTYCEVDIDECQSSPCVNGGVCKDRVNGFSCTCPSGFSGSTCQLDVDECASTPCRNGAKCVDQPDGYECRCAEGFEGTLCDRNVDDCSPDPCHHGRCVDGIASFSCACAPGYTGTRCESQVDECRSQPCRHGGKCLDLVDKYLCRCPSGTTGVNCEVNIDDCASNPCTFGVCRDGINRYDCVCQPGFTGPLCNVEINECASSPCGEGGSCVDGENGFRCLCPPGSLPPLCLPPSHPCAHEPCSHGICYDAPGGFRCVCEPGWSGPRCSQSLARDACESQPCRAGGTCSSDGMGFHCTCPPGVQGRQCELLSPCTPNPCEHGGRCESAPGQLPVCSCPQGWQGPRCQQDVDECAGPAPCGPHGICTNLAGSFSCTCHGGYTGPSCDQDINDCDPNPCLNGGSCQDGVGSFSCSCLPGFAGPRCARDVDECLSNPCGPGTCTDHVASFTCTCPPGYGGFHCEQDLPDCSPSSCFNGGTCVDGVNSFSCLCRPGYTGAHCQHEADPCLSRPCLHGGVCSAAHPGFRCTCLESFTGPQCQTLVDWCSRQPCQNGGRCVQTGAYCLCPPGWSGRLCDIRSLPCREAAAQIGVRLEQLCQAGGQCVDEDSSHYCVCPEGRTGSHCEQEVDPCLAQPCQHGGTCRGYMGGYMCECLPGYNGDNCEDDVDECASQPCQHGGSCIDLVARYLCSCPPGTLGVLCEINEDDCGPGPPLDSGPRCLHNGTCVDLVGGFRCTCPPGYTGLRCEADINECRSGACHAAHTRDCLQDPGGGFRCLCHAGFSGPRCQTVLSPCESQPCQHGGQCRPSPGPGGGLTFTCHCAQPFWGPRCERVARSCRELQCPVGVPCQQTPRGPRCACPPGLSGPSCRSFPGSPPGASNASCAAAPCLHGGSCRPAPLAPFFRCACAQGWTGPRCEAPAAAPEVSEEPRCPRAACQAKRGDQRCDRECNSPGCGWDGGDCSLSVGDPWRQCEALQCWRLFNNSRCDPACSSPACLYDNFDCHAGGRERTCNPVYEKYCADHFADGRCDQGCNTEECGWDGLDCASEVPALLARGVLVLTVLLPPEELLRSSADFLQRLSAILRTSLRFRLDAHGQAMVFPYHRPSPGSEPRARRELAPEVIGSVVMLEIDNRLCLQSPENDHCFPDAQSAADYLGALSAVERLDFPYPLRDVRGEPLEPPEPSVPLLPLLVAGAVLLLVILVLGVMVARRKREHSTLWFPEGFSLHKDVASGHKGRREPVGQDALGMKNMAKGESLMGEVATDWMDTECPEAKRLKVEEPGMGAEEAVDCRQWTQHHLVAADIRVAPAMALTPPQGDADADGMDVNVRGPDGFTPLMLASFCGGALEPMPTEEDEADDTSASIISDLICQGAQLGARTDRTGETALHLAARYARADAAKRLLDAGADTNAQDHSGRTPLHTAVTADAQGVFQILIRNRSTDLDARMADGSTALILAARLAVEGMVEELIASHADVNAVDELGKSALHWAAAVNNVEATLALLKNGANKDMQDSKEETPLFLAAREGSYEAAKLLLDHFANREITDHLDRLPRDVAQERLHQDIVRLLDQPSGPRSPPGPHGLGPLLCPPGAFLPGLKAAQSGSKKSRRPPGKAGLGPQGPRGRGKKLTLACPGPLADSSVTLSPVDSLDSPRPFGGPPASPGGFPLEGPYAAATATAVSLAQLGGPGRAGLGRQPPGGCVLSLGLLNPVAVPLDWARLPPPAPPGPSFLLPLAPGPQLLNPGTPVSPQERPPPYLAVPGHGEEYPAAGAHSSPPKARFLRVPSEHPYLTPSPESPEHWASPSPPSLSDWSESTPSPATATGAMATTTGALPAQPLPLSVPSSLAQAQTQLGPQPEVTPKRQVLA
Chain of Epidermal growth factor receptor (Homo sapiens) (P00533 whole entry, looked up): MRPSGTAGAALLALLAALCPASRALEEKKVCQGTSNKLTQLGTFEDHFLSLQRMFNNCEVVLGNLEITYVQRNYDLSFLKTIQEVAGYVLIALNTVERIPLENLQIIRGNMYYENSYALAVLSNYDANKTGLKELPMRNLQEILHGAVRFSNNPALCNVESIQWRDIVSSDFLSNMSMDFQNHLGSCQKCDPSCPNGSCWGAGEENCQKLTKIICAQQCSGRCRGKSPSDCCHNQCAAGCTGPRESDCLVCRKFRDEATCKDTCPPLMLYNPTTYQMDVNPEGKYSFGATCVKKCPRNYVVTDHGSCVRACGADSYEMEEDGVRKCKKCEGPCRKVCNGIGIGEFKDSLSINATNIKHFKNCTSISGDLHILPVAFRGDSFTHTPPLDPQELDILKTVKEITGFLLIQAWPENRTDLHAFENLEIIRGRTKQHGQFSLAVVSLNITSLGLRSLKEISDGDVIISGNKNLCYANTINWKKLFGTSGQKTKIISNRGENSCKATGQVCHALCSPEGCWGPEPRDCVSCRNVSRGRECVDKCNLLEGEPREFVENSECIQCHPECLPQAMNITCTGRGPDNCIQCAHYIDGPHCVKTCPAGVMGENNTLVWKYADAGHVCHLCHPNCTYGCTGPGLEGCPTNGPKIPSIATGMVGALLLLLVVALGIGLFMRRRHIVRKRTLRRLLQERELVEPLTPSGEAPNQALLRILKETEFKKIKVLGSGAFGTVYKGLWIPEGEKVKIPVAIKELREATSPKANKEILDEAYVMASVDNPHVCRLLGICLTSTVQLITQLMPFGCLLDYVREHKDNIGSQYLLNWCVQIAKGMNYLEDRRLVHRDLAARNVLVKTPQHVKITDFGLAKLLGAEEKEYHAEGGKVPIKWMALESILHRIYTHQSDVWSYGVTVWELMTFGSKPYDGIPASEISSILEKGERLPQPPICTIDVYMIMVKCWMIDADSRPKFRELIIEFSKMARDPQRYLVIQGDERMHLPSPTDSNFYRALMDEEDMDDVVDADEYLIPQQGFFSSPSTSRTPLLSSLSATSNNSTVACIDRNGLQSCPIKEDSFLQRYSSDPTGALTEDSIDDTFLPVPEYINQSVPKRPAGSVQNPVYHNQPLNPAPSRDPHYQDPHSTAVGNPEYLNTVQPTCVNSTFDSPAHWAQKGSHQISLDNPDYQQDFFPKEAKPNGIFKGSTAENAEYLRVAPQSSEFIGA

As for `CC(=O)NCCCC[C@@H]1NC(=O)[C@@H]2C[C@H](C(=O)O)[C@H](c3cccc(OCCO)c3)N2C1=O`, the composite z-score is -0.0846 in experiment [1]; 1.6 in experiment [2]; 0.58 in [3]; 0.0437 in experiment [4]; 1.25 in [5]; -0.018 in experiment [6]. For the same molecule, the composite z-score in experiment [7] is -0.37; in experiment [9], 1.13; in experiment [10], 1.21; in experiment [11] it was 0.782; in [12] it was 0.787; in experiment [13], 1.21. The composite z-score in experiment [14] is -0.456; in experiment [15], 0.952; in experiment [17], 1.46; in experiment [18], -0.188; in experiment [19] it was -0.789; in experiment [20], -0.0403. Moreover, the z-score was -0.877 (inactive) in [8] and 0.436 in experiment [16].

For the molecule `CC(C)CCC[C@@H](C)[C@H]1CC[C@@]2(C)C3=C(CC[C@]12C)[C@@]1(C)CC[C@H](OC(=O)CCl)C(C)(C)C1CC3` (stereo not given in full), the composite z-score in [1] was -0.145; in experiment [2], 0.44; in experiment [3], 0.847; in [4], 0.0143; in [5] it was 0.346; in experiment [6], -0.0827. The composite z-score in experiment [7] was -0.49; in [9] it was 0.471; in experiment [10], 0.684; in experiment [11], 0.372; in experiment [12], 0.675; in experiment [13] it was 0.604. Besides, the composite z-score is 0.0773 in [14]; 0.637 in experiment [15]; 0.448 in experiment [17]; -0.0581 in [18]; -0.552 in experiment [19]; 0.0115 in experiment [20]. Besides, the z-score in experiment [8] was 0.0767 (inactive); in experiment [16] it was -0.143.

Regarding `C=C(COC)C(=O)CC[C@@H](OC(=O)c1ccccc1-c1ccccc1C(=O)O)c1cccc(OCCO)c1`, the composite z-score in experiment [1] is -0.183; in [2] it was 0.518; in experiment [3] it was -0.338; in experiment [4], -0.173; in [5], 0.147; in experiment [6], -0.0386. The composite z-score is 0.0203 in experiment [7]; 0.552 in experiment [9]; -0.116 in experiment [10]; -0.837 in [11]; -0.0053 in [12]; -0.0221 in [13]. Further, the composite z-score is 1.19 in experiment [14]; -1.75 in experiment [15]; 0.0941 in experiment [17]; -1.17 in [18]; -1.09 in experiment [19]; -0.096 in [20]. In addition, the z-score in experiment [8] is 0.306 (inactive); in experiment [16], -0.54.

With `CC(C)C[C@@H]1NC(=O)[C@@]23C(=O)N[C@@H](Cc4ccccc4)C2[C@H](C)[C@@]2(C)O[C@H]2C3/C=C/C/C=C\CNC(=O)[C@H](Cc2ccccc2)NC1=O` (stereo not given in full), the composite z-score in [1] is -0.202; in experiment [2], 0.404; in [3], 0.414; in [4], -0.0671; in experiment [5], 0.608; in [6], -0.117. For the same molecule, the composite z-score was -0.417 in experiment [7]; 0.286 in experiment [9]; 0.151 in [10]; 0.137 in experiment [11]; 0.315 in [12]; 0.335 in experiment [13]. Further, the composite z-score was 1.49 in [14]; -1.3 in experiment [15]; 0.534 in experiment [17]; -0.388 in experiment [18]; -0.485 in [19]; -0.152 in experiment [20]. Moreover, the z-score was -0.639 (inactive) in [8] and -2.08 in [16].

For `C=C(COC)/C(=C/C[C@H](OC(C)=O)c1cccc(OCCO)c1)c1cc(C(=O)OC)ccc1OC`, the composite z-score in [1] is 0.0056; in experiment [2] it was 1.29; in experiment [3] it was 0.694; in experiment [4], -0.151; in experiment [5] it was 0.84; in experiment [6], 0.0919. Moreover, the composite z-score is -0.143 in [7]; 1.21 in experiment [9]; 0.656 in [10]; 0.0086 in experiment [11]; 1.33 in experiment [12]; 1.47 in [13]. The composite z-score is 0.981 in experiment [14]; -0.109 in [15]; 0.38 in experiment [17]; -0.547 in [18]; -0.377 in experiment [19]; -0.0556 in experiment [20]. The z-score in experiment [8] was -4.8 (inactive); in experiment [16], -4.08.
